# Results filed as inconclusive are left out. A call without a number means that no potency is given here. Activity calls are given as the source filed them. Unless noted, calls follow the shape of the dose curve; as a rule, active = well fitted curve in the direction sought with a large enough effect; inconclusive = small, poorly fitted or top-dose-only effect, or another doubt; inactive = no such curve, though single readings can be large; an effect the other way counts as inactive or inconclusive.
# Assays:
# [1] = Cell Viability - LYMP2-022 (AID 987); also: nearly all actives have a fitted effect of over 55% in size
# Outline: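 Human lymphoblastoid cells, 2500/well, preincubated 5 hr at 37 C, then exposed to compounds over a concentration range for 24 hr at 37 C in complete medium. Viability read as intracellular ATP by CellTiter-Glo luminescence after 30 min at room temperature; AC50 from Hill fits.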
# [2] = Cell Viability - LYMP2-026 (AID 989); also: nearly all actives have a fitted effect of over 50% in size
# Outline: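 Human lymphoblastoid cells (2500/well) in complete medium were preincubated 5 hr at 37 C, then exposed to compounds for 24 hr at 37 C. Cellular ATP was read by CellTiter-Glo luminescence; AC50 from Hill-equation fits of concentration-response data.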
# [3] = Cell Viability - LYMP1-002 - Assay at 24 hr (AID 993)
# Outline: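 Human lymphoblastoid LYMP1-002 cells, 2500/well in complete medium, were treated with compounds for 24 h at 37 C; intracellular ATP was read by CellTiter-Glo luminescence. AC50 values came from Hill-equation fits of qHTS concentration-response data.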
# [4] = Cell Viability - LYMP1-002 - Assay at 40 hr (AID 994); also: nearly all actives have a fitted effect of over 60% in size
# Outline: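 Human lymphoblastoid cells, 2500/well in complete medium, were preincubated 5 hr at 37 C, then exposed to compounds for 40 hr at 37 C. Intracellular ATP was read by CellTiter-Glo luminescence after 30 min at room temperature; AC50 from Hill-equation fits.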
# [5] = molecular target: Tumor susceptibility gene 101 protein (Homo sapiens) (UniProt Q99816); assay: qHTS Assay for Iinhibitors of HIV-1 Budding by Blocking the Interaction of PTAP/TSG101: Hit Validation (AID 651600); also: nearly all actives have a fitted effect of over 70% in size
# Outline: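 Fluorescence polarization binding assay: Tsg101 binding domain (10 uM) mixed with compounds and FITC-labeled PTAP peptide (50 nM) in HEPES pH 7.5, 0.15 M NaCl, 0.01% Tween 20, EDTA, TCEP; 20 min at r.t.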
# [6] = molecular target: Pyruvate kinase (Leishmania mexicana) (UniProt Q27686); assay: qHTS Validation Assay for Activators of Leishmania Mexicana Pyruvate Kinase (AID 959)
# Outline: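 Substrate mix (0.5 mM PEP, 0.1 mM ADP, 7 mM MgCl2, 50 mM KCl, pH 7.2 imidazole) received compound by pin tool, then 0.2 nM LmPYK E451W. After 1 h at room temperature, PKLight was added and luminescence measured.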
# [7] = molecular target: Glutathione peroxidase 1 (Homo sapiens) (UniProt P07203); assay: Primary qHTS Assay for Inhibitors of Recombinant Selenoprotein Glutathione Peroxidase 1 (GPX1) (AID 1845191); also: nearly all actives have a fitted effect of over 65% in size
# Outline: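 10 nM GPX1 + cpd, 30 min RT; start w/ 1 mM GSH, 0.5 mM cumene hydroperoxide, 0.5 mM NADPH, 100 nM GR, 0.01% BSA; buffer 50 mM Tris-HCl pH 7.5, 2 mM EDTA, 150 mM NaCl; Fl 340/450, 0 & 15 min.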
# [8] = molecular target: Phospholipid hydroperoxide glutathione peroxidase GPX4 (Homo sapiens) (UniProt P36969); assay: Primary qHTS Assay for Inhibitors of Recombinant Selenoprotein Glutathione Peroxidase 4 (GPX4) (AID 1845192); also: nearly all actives have a fitted effect of over 65% in size
# Outline: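 NADPH consumption, followed by fluorescence at 340/450 nm between 0 and 15 min, reports GPX4 activity via coupled glutathione reductase (100 nM). Enzyme 200 nM was pre-exposed to compound 30 min; 0.5 mM cumene hydroperoxide and 1 mM GSH served as substrates.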
# CP211 = assay: qHTS profiling for inhibitors of Plasmodium falciparum proliferation (AID 504749); also: nearly all actives have a fitted effect of over 60% in size; settings: P. falciparum in erythrocytes, SYBR Green DNA, 72 h; series mostly up to 28.7 µM
# Outline: (§1)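 Three-day growth assay of blood-stage parasites in erythrocytes (0.3% parasitemia, 2.5% hematocrit) at 37 C, 5% CO2, quantified by SYBR Green DNA staining after overnight detergent lysis.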
# CP250 = assay: as above; settings: P. falciparum in erythrocytes, SYBR Green DNA, 72 h; series mostly up to 28.7 µM
# Outline: as §1
# DIV17 = assay: as above; settings: P. falciparum in erythrocytes, SYBR Green DNA, 72 h; series mostly up to 28.7 µM
# Outline: as §1
# [9] = molecular target: Estrogen receptor (Homo sapiens) (UniProt P03372); assay: qHTS assay for small molecule antagonists of estrogen receptor alpha signaling (AID 588513; active = well fitted curve in the direction sought with a large enough effect in the signal ratio, with a control signal flat, not every such curve was filed as active; the % refers to the signal ratio)
# Outline: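 ER-alpha-UAS-bla GripTite HEK 293 cells in 2% charcoal/dextran-treated FBS medium; compounds titrated (1:2, duplicate), then stimulated with 0.5 nM 17-beta-estradiol for 18 h at 37C. CCF4 beta-lactamase fluorescence; Hill-fit IC50 and efficacy.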
# [10] = molecular target: Peroxisome proliferator-activated receptor gamma (Homo sapiens) (UniProt P37231); assay: qHTS assay for small molecule agonists of peroxisome proliferator-activated receptor gamma signaling (AID 588536; active = well fitted curve in the direction sought with a large enough effect in the signal ratio, with a control signal flat, not every such curve was filed as active; the % refers to the signal ratio)
# Outline: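 GeneBLAzer PPAR-gamma-UAS-bla HEK293 cells in 1% charcoal/dextran-treated FBS medium were treated 16 h at 37 C with compounds. Beta-lactamase activity was read by CCF4 ratio (460/530 nm). Response was normalized to 2 uM rosiglitazone (100%) and DMSO, then Hill-fitted for EC50 and efficacy.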
# [11] = molecular target: Peroxisome proliferator-activated receptor gamma (Homo sapiens) (UniProt P37231); assay: qHTS assay for small molecule antagonists of peroxisome proliferator-activated receptor gamma signaling (AID 588537; active = well fitted inhibition curve with a large enough effect in the signal ratio, with a control signal flat, not every such curve was filed as active; the % refers to the signal ratio;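 also: reporter cells co-stimulated with 50 nM rosiglitazone agonist during compound treatment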)
# Outline: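 Inhibitors of agonist-stimulated UAS-bla reporter activity were sought in HEK293 cells; rosiglitazone (50 nM) defined full signal and DMSO baseline. Curves fitted to Hill model gave IC50 and efficacy.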
# [12] = molecular target: Rap guanine nucleotide exchange factor 4 (Homo sapiens) (UniProt Q8WZA2); assay: Confirmatory qHTS for antagonist of cAMP-regulated guanine nucleotide exchange factor 4 (EPAC2) (AID 1645885); also: nearly all actives have a fitted effect of over 25% in size
# [13] = molecular target: Metallo-beta-lactamase type 2 (Klebsiella pneumoniae) (UniProt C7C422); assay: qHTS to identify inhibitors of the New Delhi Metallo-beta-lactamase (NDM): assay validation screen against the NCATS LOPAC Collection (AID 1794843);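 also: nitrocefin turnover by NDM-1 measured as 485 nm absorbance at plateau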
# Outline: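 NDM-1 at 2 nM final in 50 mM HEPES pH 7.0, 1 uM ZnSO4, 0.01% Tween20, preincubated with LOPAC compounds pinned in DMSO; 50 uM nitrocefin (stock) added. Hydrolysis read as absorbance at 485 nm in the plateau phase.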
# CP260 = assay: qHTS profiling for inhibitors of Plasmodium falciparum proliferation (AID 504749); also: nearly all actives have a fitted effect of over 60% in size; settings: P. falciparum in erythrocytes, SYBR Green DNA, 72 h; series mostly up to 28.7 µM
# Outline: as §1
# CP266 = assay: as above; settings: P. falciparum in erythrocytes, SYBR Green DNA, 72 h; series mostly up to 28.7 µM
# Outline: as §1
# DIV14 = assay: as above; settings: P. falciparum in erythrocytes, SYBR Green DNA, 72 h; series mostly up to 28.7 µM
# Outline: as §1
# PC26 = assay: as above; settings: P. falciparum in erythrocytes, SYBR Green DNA, 72 h; series mostly up to 28.7 µM
# Outline: as §1
# Chain of Peroxisome proliferator-activated receptor gamma (Homo sapiens) (P37231 whole entry, looked up): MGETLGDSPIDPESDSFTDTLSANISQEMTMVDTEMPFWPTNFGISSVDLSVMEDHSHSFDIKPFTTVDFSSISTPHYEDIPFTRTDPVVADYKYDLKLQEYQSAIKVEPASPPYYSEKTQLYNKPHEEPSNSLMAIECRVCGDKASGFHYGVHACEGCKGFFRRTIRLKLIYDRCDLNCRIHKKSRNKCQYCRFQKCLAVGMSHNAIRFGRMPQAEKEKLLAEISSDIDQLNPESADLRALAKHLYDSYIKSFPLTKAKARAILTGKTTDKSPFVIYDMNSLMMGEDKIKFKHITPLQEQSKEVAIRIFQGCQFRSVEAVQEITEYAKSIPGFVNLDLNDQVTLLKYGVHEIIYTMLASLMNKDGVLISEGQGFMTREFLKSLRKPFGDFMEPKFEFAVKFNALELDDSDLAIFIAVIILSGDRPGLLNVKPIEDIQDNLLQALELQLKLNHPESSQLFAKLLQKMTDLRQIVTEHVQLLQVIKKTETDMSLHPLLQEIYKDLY
# Chain of Rap guanine nucleotide exchange factor 4 (Homo sapiens) (Q8WZA2 whole entry, looked up): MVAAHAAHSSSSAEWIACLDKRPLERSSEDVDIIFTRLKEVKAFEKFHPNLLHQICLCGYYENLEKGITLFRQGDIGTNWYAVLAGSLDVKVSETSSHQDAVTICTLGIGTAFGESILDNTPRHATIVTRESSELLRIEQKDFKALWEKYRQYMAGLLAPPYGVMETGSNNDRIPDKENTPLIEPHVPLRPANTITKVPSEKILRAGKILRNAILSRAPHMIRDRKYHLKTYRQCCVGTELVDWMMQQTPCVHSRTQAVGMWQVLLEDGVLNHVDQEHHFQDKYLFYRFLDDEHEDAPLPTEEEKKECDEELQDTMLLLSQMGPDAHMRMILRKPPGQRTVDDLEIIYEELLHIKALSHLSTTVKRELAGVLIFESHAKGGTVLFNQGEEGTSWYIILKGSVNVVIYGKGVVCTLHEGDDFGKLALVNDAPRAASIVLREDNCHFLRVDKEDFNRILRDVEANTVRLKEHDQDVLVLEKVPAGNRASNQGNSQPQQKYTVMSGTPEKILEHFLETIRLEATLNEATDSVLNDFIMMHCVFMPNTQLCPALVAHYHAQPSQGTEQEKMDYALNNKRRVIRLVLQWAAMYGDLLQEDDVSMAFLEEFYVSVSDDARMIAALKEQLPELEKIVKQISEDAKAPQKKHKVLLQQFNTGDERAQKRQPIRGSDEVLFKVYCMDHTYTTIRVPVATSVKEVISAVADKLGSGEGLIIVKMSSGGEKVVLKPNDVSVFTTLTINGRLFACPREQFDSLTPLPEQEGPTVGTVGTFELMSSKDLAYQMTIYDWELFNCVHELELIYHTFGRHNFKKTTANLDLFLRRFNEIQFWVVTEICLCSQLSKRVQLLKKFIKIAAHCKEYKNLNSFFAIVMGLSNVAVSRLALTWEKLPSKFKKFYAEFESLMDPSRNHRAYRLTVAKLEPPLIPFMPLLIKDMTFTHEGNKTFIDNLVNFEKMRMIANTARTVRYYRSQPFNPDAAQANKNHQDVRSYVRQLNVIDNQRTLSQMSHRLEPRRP
# Chain of Pyruvate kinase (Leishmania mexicana) (Q27686 2-499 E452W): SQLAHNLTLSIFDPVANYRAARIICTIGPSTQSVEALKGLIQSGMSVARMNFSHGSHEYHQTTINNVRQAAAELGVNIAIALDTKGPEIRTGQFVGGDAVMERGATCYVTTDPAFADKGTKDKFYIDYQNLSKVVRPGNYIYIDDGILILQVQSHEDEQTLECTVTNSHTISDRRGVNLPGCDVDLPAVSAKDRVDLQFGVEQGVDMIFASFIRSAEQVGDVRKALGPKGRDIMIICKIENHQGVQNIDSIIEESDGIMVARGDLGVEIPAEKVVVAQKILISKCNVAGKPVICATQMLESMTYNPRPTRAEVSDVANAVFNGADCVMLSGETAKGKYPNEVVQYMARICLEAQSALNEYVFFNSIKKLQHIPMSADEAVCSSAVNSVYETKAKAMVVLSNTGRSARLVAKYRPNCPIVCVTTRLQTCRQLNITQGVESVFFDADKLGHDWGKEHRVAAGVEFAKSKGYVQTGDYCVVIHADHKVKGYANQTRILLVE
# Chain of Tumor susceptibility gene 101 protein (Homo sapiens) (Q99816 whole entry, looked up, the tested form may be a part): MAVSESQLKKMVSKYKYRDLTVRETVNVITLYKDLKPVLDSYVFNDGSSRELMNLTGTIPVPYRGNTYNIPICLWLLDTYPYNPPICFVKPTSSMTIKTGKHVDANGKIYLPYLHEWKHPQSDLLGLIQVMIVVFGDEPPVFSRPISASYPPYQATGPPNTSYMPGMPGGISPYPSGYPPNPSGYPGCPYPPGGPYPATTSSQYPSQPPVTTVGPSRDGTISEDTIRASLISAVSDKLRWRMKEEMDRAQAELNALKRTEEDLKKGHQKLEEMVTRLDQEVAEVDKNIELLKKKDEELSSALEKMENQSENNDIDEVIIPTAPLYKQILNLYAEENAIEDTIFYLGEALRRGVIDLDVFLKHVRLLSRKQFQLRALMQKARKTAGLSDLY
# Chain of Glutathione peroxidase 1 (Homo sapiens) (P07203 whole entry, looked up): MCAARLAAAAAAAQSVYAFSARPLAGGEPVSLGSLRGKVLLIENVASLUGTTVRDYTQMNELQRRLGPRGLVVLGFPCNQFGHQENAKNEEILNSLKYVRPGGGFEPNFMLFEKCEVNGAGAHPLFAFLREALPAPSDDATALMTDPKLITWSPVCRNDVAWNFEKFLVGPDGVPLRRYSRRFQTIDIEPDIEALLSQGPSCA
# Chain of Metallo-beta-lactamase type 2 (Klebsiella pneumoniae) (C7C422 whole entry, looked up): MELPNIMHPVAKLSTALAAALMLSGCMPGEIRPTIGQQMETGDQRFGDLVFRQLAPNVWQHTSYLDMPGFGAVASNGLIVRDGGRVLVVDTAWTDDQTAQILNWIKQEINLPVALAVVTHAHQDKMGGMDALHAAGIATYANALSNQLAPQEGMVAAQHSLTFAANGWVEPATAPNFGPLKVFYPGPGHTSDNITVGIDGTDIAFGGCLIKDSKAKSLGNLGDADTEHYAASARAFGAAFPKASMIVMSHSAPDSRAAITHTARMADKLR
# Chain of Phospholipid hydroperoxide glutathione peroxidase GPX4 (Homo sapiens) (P36969 whole entry, looked up): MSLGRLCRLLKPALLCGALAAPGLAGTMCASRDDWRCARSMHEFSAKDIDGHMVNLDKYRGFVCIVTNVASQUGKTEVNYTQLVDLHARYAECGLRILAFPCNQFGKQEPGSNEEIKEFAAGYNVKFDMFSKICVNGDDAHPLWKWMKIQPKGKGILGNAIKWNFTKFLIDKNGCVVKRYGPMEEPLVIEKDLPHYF
# Chain of Estrogen receptor (Homo sapiens) (P03372 whole entry, looked up): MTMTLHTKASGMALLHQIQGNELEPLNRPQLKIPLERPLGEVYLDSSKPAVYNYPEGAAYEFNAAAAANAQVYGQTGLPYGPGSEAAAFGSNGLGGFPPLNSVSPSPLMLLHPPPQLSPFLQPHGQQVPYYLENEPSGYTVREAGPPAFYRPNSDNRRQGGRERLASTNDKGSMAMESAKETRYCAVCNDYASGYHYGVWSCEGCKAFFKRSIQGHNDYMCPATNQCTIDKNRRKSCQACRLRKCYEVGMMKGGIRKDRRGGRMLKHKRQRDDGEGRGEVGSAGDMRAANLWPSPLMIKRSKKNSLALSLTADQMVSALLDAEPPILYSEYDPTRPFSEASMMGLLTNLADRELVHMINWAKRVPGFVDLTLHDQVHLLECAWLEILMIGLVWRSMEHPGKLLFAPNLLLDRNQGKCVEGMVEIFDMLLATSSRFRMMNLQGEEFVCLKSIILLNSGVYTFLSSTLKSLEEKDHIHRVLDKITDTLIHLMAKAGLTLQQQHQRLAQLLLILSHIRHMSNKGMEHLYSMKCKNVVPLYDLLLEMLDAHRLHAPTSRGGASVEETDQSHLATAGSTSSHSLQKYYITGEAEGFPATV
smiles,measurement,setting,value
Oc1c(Cl)c(Cl)c(Cl)c(Cl)c1Cl,outcome,[1],inactive
same,outcome,[2],inactive
same,outcome,[3],inactive
same,Potency,[4],inactive
C=CCN1CCC2(C)c3cc(O)ccc3CC1C2C (stereo not given),outcome,[5],inactive
COC(=O)c1cc2c(cn1)[nH]c1ccccc12,Potency,[6],inactive
CO[C@H]1[C@@H](O)CC(OC2[C@@H](O)CC(OC3[C@@H](O)C[C@H](OC4CC[C@@]5(C)C(CCC6C5CC(O)[C@]5(C)[C@H](C7=CC(=O)OC7)CCC65O)C4)O[C@@H]3C)O[C@@H]2C)O[C@@H]1C (stereo not given in full),Potency,[7],inactive
same,Potency,[8],inactive
same,Potency,CP211,inactive
same,Potency,CP250,inactive
same,Potency,DIV17,inactive
CC(C)OC(=O)Nc1ccccc1,Potency,[9],inactive
same,outcome,[10],inactive
same,Potency,[11],inactive
CC(C)=CCCC1(C)C=Cc2c(O)c3c(c(CC=C(C)C)c2O1)OC12C(=CC4CC1C(C)(C)OC2(C/C=C(/C)C(=O)O)C4O)C3=O (stereo not given),Potency,[12],inactive
C/C=C/CC(C)C(O)C1C(=O)NC(CC)C(=O)N(C)CC(=O)N(C)C(CC(C)C)C(=O)NC(C(C)C)C(=O)N(C)C(CC(C)C)C(=O)NC(C)C(=O)NC(C)C(=O)N(C)C(CC(C)C)C(=O)N(C)C(CC(C)C)C(=O)N(C)C(C(C)C)C(=O)N1C (stereo not given),outcome,[13],inactive
CCN(CC)CCO[C@H]1CC[C@@]2(C)C(=CC[C@@H]3[C@H]2CC[C@]2(C)C(=O)CC[C@H]32)C1,Potency,CP260,inactive
same,Potency,CP266,inactive
same,Potency,DIV14,inactive
same,Potency,PC26,inactive
